# Test results as given in PubChem BioAssay AID1347414 (National Center for Advancing Translational Sciences (NCATS), 2020).
# Results filed as inconclusive are left out. A call without a number means that no potency is given here. Activity calls are given as the source filed them. Calls follow the shape of the dose curve; as a rule, active = well fitted inhibition curve with a large enough effect; inconclusive = small, poorly fitted or top-dose-only effect; inactive = no such curve, though single readings can be large or run the other way.
# Experiment: qHTS to identify inhibitors of the type 1 interferon - major histocompatibility complex class I in skeletal muscle: Secondary screen by immunofluorescence; also: nearly all actives have a fitted effect of over 70% in size
# Settings: C25cl48 myoblasts, IFN-b induced HLA-ABC immunofluorescence, 24 h, Viability; series mostly up to 49.8 µM
# Method in brief: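 HLA-ABC immunofluorescence, with nuclear and cell-body stains, was quantified by laser scanning cytometry. Read-out followed 24 h of IFN-beta (4.0 ng/ml) stimulation of C25cl48 human myoblasts with compounds titrated 1:3 over 11 points from 50 uM, with ruxolitinib as inhibitor control.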
# Potency is read from the fitted curve at half-maximal effect.
row,Compound,Potency
1,O=C(/C=C/c1ccc2ccc(C(F)(F)F)cc2n1)c1ccncc1,3.64 µM (active)
2,NS(=O)(=O)OC[C@@H]1C[C@@H](n2ccc3c(N[C@H]4CCc5ccccc54)ncnc32)C[C@@H]1O,inactive
3,C[C@H]1C[C@@H]2[C@H]([C@@H](O)C[C@@]3(C)[C@H]2CC[C@]3(O)C(=O)CO)[C@@]2(C)C=CC(=O)C=C12,inactive
4,CC(=O)OCC(=O)[C@@]1(O)CC[C@H]2[C@@H]3CCC4=CC(=O)C=C[C@]4(C)[C@H]3[C@@H](O)C[C@@]21C,inactive
5,CN(C)Cc1c(C(=O)NCCOc2ccc(C(=O)NO)cc2)oc2ccccc12,inactive
6,O=C(Nc1cn[nH]c1-c1nc2ccc(CN3CCOCC3)cc2[nH]1)NC1CC1,inactive
7,O=C(CCCCCCC(=O)Nc1ccccc1)NO,inactive
8,C=C1C(=O)O[C@@H]2[C@H]3O[C@]3(C)CC/C=C(\C)CC[C@@H]12,11.5 µM (active)
9,CCOc1cc2ncc(C#N)c(Nc3ccc(F)c(Cl)c3)c2cc1NC(=O)/C=C/CN(C)C,16.2 µM (active)
10,O=C1NC(=O)[C@@H](c2c[nH]c3ccccc23)[C@H]1c1cn2c3c(cccc13)CCC2,inactive
11,CC(C)c1nn(-c2c(Cl)cccc2Cl)c2nc(Cc3ccc(OCCO)cc3)[nH]c(=O)c12,inactive
12,COCCN1CCN(Cc2ccc(-c3n[nH]c4c3C(=O)c3c(NC(=O)NN5CCOCC5)cccc3-4)cc2)CC1,20.5 µM (active)
13,Cn1cc(CNCC2CCN(c3ncc(C(=O)NO)cn3)CC2)c2ccccc21,inactive
14,O=C1NCCc2[nH]c(-c3ccncc3)cc21,inactive
15,CC[C@H](CC#N)OC(=O)N[C@@H](C)c1cccc(NC(=O)Nc2ccc(-c3cnco3)c(OC)c2)c1,inactive
16,CC(=O)c1cnc2ccc(-c3cc(Cl)c(O)c(Cl)c3)nc2c1NC1CCC(CN(C)C)CC1 (configuration not stated),14.5 µM (active)
17,CCC(=C/[C@H](C)C/C=C/C(C)=C/[C@@H](C)C(=O)[C@@H](C)[C@H](O)[C@@H](C)C/C(C)=C/C(=O)O)/C=C/[C@@H]1OC(=O)C=C[C@@H]1C,inactive
18,Cc1c(C(=O)Nc2ccc(Oc3ccnc4[nH]cc(-c5ccccc5)c34)c(F)c2)c(=O)n(-c2ccc(F)cc2)n1C,inactive
19,CC(C)C[C@H](NC(=O)CNC(=O)c1cc(Cl)ccc1Cl)B1OC(=O)CC(CC(=O)O)(C(=O)O)O1 (some centres not stated),inactive
20,Cc1sc2c(c1C)C(c1ccc(Cl)cc1)=N[C@@H](CC(=O)Nc1ccc(OCCOCCOCCOCCNc3cccc4c3C(=O)N(C3CCC(=O)NC3=O)C4=O)cc1)c1nnc(C)n1-2 (some centres not stated),inactive
21,CC1(COc2ccc3c(c2)ncn3-c2ccc3cccc(N4CCC(N)CC4)c3n2)COC1,7.26 µM (active)
22,COc1cc(Nc2ncc(F)c(Nc3ccc4c(n3)NC(=O)C(C)(C)O4)n2)cc(OC)c1OC,inactive
